Measured potencies and affinities stand elsewhere. Activity calls are given as the source filed them. How the calls were made is not given here.
test: host cell cytotoxicity of antiviral hits, dose response, cytotoxicity control for West Nile virus antiviral project, secondary assay (AID 1650); settings: Mammalian host cell viability, cytotoxicity counter-screen; series mostly up to 20 µM; viability: at the top concentration

SMILES | viability
CC(C)c1oc(=O)cc2c1[C@@H](O)[C@H]1OC(=O)[C@@]3(C)C[C@@H](O)[C@@H](O)[C@@]2(C)C13 (some centres undefined) | 92.9% [at 10 µM] (inactive)
Cc1ccc2c(c1)[C@@H]1CN(C)CC[C@@H]1N2C(=O)Nc1cccc(C(F)(F)F)c1 | 81.5% [at 10 µM] (inactive)
c1ccc2c(c1)Sc1ccccc1N2CC1CN2CCC1CC2 (centres undefined) | 87% [at 10 µM] (inactive)
CC(C)c1oc(=O)cc2c1[C@@H](O)[C@H]1OC(=O)[C@@]3(C)CC[C@@H](O)[C@@]2(C)C13 (some centres undefined) | 86.6% [at 10 µM] (inactive)
O=C(N/N=C/c1c(O)n(CCc2ccccc2)c(=O)[nH]c1=O)c1ccccc1O | 95.3% (inactive)
O=C1/C(=C\c2ccccc2)C2OCC=C3CN4CCC56c7ccccc7N1C5C2C3CC46 (centres undefined) | 78.2% (inactive)
O=c1c2ccccc2nc(/C=C/c2ccccc2O)n1-c1ccccc1O | 75.6% (inactive)
CCN(CC)c1nc2c(C)cccn2c(=O)c1C=C1C(=O)NC(=O)NC1=O | 93.5% (inactive)
CN(C)CCN(CC1CCCN(Cc2ccccc2F)C1)C(=O)Cc1ccc(F)c(F)c1 (centres undefined) | 89.5% (inactive)
